Reference: paper PMC7862700, “An all-to-all approach to the identification of sequence-specific readers for epigenetic DNA modifications on cytosine”

How the values were obtained:
Experiment in all cases: DAPPL (digital affinity profiling via proximity ligation, sequencing); 10 mM Tris-HCl pH 7.5, 50 mM NaCl, 1 mM DTT, 4% glycerol, room temperature, 30 min; GST-TFs on glutathione beads, 16-mer random dsDNA library, 0.1% formaldehyde crosslink after washing; high values mean tight binding
FEV = target: T1, FEV (Homo sapiens, UniProt Q99581 1-238); conditions: protein: recombinant; tags: N-terminal GST; dsDNA, one strand shown
T1 sequence: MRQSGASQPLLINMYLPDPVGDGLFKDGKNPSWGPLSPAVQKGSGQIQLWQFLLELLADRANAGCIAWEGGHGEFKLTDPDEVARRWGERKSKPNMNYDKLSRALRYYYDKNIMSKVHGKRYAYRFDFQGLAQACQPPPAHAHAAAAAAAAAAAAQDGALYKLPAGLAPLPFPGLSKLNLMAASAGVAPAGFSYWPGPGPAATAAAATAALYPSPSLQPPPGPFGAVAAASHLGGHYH
Method in brief: (§1)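 Sequencing on an Illumina NextSeq500 followed washing, crosslinking with 0.1% formaldehyde, proximity ligation (BsaI/T4 ligase, 1 h, 37 °C) and PCR amplification of pools that had been incubated for 30 min at room temperature with 200 nmole of a random double-stranded 16-mer DNA library in Tris/NaCl/DTT/glycerol buffer. Each pool held DNA-barcoded human transcription factors, expressed in yeast as GST fusions and captured on glutathione beads, plus a tag-only sample. Binding signal is a hexamer's read frequency for a factor divided by its frequency in the tag-only sample.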

ETV5 = ETV5 (Homo sapiens, UniProt P41161 1-510); conditions: protein: recombinant; tags: N-terminal GST; dsDNA, one strand shown
Chain of ETV5 (P41161 whole entry): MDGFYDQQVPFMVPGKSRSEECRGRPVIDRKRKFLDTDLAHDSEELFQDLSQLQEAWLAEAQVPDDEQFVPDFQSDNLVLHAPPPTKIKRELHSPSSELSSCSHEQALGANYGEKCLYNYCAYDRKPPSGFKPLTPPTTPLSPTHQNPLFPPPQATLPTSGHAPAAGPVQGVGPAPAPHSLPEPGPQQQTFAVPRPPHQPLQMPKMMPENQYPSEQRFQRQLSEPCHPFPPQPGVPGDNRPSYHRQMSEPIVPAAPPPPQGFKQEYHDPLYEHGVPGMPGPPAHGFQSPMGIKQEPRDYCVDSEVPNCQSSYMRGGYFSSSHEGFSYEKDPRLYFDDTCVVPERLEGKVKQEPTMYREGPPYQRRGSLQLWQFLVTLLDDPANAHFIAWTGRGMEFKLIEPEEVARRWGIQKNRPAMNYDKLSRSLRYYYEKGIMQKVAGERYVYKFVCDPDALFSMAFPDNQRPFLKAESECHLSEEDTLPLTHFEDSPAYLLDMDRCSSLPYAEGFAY
Method in brief: as §1

HSF1 = HSF1 (Homo sapiens, UniProt Q00613 1-529); conditions: protein: recombinant; tags: N-terminal GST; chain copies: 3; dsDNA, one strand shown
Chain of HSF1 (Q00613 whole entry): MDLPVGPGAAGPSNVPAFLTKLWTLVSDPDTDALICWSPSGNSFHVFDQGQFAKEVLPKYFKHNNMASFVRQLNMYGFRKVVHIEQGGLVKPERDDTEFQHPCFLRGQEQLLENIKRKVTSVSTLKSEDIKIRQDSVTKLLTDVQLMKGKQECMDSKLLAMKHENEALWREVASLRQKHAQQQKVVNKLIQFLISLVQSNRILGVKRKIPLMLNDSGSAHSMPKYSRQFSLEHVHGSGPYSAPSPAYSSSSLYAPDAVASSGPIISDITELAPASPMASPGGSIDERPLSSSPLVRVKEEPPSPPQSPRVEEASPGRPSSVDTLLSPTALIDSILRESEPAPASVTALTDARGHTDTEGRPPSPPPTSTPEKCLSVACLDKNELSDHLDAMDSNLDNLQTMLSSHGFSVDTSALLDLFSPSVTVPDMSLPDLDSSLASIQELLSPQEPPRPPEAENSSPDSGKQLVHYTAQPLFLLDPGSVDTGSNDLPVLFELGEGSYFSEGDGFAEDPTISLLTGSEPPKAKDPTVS
Method in brief: as §1

SPIC = target: T2, SPIC (Homo sapiens, UniProt Q8N5J4 1-248); conditions: protein: recombinant; tags: N-terminal GST; dsDNA, one strand shown
T2 sequence: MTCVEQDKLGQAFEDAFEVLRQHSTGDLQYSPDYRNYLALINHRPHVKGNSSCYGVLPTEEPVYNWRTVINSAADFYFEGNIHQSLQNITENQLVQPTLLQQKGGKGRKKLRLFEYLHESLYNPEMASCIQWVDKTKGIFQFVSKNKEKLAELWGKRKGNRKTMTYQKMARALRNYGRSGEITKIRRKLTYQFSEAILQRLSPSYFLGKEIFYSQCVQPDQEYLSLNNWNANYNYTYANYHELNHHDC
Method in brief: as §1

ELF4 = ELF4 (Homo sapiens, UniProt Q99607 1-663); conditions: protein: recombinant; tags: N-terminal GST; dsDNA, one strand shown
Chain of ELF4 (Q99607 whole entry): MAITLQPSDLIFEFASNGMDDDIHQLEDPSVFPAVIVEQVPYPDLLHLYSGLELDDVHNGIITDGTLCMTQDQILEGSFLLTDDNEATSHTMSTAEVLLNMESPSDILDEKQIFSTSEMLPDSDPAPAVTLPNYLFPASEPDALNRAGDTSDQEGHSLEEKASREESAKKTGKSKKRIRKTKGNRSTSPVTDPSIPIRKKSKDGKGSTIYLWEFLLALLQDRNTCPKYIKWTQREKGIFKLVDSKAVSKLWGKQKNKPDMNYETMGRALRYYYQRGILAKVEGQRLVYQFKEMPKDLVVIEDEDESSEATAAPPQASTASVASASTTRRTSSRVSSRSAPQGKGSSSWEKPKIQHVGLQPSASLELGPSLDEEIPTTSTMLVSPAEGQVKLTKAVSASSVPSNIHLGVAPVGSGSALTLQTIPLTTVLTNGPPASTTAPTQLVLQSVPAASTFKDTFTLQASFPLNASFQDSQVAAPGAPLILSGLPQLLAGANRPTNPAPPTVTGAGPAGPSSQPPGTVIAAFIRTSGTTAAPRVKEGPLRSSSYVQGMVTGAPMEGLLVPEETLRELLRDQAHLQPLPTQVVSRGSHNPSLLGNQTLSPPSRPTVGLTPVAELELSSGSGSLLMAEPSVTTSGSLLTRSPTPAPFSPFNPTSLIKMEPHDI
Method in brief: as §1

ELK4 = target: T3, ELK4 (Homo sapiens, UniProt P28324-2 1-405); conditions: protein: recombinant; tags: N-terminal GST; dsDNA, one strand shown
T3 sequence: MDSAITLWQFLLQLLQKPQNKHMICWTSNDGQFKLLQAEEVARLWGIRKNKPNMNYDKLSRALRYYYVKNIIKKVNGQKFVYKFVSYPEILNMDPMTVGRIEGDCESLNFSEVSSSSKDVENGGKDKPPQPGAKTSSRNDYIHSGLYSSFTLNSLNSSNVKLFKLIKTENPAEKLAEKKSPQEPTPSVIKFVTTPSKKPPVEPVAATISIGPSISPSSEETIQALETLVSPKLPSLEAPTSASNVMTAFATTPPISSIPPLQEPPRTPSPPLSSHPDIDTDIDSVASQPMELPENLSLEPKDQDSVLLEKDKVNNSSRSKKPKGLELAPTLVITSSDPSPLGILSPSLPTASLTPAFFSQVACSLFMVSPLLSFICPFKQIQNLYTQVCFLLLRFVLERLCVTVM
Method in brief: as §1

ETV2 = target: T4, ETV2 (Homo sapiens, UniProt O00321 1-342); conditions: protein: recombinant; tags: N-terminal GST; dsDNA, one strand shown
T4 sequence: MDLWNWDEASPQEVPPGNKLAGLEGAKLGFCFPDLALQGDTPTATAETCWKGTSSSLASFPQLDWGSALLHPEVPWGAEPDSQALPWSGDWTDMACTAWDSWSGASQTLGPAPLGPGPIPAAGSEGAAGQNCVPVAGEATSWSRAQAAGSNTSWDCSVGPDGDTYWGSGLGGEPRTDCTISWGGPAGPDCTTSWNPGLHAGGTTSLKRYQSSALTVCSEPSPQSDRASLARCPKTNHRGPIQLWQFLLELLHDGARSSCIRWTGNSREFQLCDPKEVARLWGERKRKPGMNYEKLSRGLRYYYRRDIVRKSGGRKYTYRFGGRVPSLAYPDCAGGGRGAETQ
Method in brief: as §1

ELF3 = target: T5, ELF3 (Homo sapiens, UniProt P78545 1-371); conditions: protein: recombinant; tags: N-terminal GST; dsDNA, one strand shown
T5 sequence: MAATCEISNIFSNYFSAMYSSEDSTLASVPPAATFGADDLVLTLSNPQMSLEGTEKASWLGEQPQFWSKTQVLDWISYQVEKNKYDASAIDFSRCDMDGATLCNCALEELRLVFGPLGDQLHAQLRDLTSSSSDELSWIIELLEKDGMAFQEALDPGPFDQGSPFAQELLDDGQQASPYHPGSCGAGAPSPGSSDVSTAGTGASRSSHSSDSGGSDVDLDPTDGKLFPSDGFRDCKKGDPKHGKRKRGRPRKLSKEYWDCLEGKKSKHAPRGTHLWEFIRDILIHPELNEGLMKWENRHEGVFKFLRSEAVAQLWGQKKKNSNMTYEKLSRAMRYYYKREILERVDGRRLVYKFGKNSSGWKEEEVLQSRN
Method in brief: as §1

ETV1 = ETV1 (Homo sapiens, UniProt P50549 1-477); conditions: protein: recombinant; tags: N-terminal GST; dsDNA, one strand shown
Chain of ETV1 (P50549 whole entry): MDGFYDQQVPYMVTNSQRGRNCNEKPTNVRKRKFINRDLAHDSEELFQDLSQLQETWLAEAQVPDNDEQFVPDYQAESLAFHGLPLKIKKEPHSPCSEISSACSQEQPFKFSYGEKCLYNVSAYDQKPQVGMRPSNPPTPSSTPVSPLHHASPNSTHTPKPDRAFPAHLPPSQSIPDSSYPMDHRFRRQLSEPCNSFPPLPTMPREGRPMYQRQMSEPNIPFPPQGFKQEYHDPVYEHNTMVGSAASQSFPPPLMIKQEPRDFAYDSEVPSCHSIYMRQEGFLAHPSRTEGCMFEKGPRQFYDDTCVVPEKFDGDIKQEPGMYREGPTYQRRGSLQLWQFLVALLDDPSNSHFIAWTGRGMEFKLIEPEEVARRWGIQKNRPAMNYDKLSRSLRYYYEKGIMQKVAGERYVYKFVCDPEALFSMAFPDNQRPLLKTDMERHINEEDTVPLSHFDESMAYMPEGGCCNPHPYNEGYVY
Method in brief: as §1

ERF = target: T6, ERF (Homo sapiens, UniProt P50548 1-548); conditions: protein: recombinant; tags: N-terminal GST; dsDNA, one strand shown
T6 sequence: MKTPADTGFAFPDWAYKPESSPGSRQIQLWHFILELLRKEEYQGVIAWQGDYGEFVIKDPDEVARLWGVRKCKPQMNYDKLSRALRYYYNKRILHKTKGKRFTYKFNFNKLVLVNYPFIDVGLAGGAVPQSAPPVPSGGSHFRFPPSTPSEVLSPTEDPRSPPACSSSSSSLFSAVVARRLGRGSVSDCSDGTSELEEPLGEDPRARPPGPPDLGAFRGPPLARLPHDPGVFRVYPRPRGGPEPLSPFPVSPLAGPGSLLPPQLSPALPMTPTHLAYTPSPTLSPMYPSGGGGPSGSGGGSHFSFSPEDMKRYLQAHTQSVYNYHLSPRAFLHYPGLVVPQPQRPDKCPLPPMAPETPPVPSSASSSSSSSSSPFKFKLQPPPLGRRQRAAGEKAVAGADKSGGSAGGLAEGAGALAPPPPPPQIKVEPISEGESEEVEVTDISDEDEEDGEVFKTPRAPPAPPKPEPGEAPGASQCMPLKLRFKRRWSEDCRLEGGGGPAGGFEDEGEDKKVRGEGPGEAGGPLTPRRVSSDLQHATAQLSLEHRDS
Method in brief: as §1

ETV3L = target: T7, ETV3L (Homo sapiens, UniProt Q6ZN32 1-361); conditions: protein: recombinant; tags: N-terminal GST; dsDNA, one strand shown
T7 sequence: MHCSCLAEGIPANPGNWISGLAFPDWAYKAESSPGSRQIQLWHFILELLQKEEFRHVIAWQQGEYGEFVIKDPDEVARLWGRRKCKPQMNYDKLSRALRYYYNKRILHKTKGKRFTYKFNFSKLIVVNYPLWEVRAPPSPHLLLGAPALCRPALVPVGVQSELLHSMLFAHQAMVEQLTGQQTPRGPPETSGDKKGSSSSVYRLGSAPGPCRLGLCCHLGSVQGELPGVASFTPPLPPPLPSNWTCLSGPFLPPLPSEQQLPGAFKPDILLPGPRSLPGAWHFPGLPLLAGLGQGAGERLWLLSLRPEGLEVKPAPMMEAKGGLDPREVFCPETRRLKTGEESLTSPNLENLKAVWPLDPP
Method in brief: as §1

ETS2 = target: T8, ETS2 (Homo sapiens, UniProt P15036 1-469); conditions: protein: recombinant; tags: N-terminal GST; dsDNA, one strand shown
T8 sequence: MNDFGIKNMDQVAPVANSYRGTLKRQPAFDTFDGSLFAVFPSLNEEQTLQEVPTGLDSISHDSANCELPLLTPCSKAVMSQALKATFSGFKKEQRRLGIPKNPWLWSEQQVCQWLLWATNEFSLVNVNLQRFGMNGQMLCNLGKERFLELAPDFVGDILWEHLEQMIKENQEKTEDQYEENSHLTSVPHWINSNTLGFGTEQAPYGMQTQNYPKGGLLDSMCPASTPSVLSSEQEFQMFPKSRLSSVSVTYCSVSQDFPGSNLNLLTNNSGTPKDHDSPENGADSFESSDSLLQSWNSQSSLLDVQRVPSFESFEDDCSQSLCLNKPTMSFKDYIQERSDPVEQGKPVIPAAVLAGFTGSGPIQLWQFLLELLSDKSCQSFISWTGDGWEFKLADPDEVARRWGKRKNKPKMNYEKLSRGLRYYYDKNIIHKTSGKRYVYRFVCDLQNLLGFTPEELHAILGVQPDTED
Method in brief: as §1

SPDEF = target: T9, SPDEF (Homo sapiens, UniProt O95238 1-335); conditions: protein: recombinant; tags: N-terminal GST; dsDNA, one strand shown
T9 sequence: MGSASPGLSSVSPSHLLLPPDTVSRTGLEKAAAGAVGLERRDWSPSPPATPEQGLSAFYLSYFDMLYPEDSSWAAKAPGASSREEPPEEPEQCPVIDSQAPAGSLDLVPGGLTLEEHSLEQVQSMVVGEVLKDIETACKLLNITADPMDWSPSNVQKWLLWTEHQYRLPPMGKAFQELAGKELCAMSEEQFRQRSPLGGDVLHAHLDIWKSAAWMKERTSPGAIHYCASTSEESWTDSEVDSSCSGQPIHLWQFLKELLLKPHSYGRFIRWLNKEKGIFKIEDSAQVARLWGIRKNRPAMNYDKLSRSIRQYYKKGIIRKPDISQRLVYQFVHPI
Method in brief: as §1

ETV7 = target: T10, ETV7 (Homo sapiens, UniProt Q9Y603 1-341); conditions: protein: recombinant; tags: N-terminal GST; dsDNA, one strand shown
T10 sequence: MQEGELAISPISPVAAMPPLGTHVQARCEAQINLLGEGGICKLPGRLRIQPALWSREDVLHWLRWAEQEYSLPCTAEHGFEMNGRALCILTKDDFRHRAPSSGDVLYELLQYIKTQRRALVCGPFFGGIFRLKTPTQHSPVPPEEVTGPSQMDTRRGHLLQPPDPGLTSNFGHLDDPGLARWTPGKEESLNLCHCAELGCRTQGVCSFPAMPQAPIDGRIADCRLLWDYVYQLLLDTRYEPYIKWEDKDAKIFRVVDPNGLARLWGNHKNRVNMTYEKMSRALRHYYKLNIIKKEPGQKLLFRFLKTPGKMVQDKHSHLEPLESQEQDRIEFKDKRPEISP
Method in brief: as §1

ELF5 = target: T11, ELF5 (Homo sapiens, UniProt Q9UKW6-2 1-255); conditions: protein: recombinant; tags: N-terminal GST; dsDNA, one strand shown
T11 sequence: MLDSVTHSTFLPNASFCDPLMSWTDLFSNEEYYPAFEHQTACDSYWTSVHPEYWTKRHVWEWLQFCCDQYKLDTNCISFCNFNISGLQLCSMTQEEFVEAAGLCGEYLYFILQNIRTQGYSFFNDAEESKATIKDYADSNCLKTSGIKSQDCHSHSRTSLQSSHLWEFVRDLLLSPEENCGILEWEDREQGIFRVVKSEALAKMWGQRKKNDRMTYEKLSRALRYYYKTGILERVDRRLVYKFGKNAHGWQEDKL
Method in brief: as §1

ETV3 = target: T12, ETV3 (Homo sapiens, UniProt P41162-2 1-143); conditions: protein: recombinant; tags: N-terminal GST; dsDNA, one strand shown
T12 sequence: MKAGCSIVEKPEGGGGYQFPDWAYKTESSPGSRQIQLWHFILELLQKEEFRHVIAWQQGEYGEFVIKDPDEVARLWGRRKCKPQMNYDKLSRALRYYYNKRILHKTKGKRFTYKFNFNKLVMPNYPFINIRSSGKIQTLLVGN
Method in brief: as §1

ETV6 = ETV6 (Homo sapiens, UniProt P41212 1-452); conditions: protein: recombinant; tags: N-terminal GST; dsDNA, one strand shown
Chain of ETV6 (P41212 whole entry): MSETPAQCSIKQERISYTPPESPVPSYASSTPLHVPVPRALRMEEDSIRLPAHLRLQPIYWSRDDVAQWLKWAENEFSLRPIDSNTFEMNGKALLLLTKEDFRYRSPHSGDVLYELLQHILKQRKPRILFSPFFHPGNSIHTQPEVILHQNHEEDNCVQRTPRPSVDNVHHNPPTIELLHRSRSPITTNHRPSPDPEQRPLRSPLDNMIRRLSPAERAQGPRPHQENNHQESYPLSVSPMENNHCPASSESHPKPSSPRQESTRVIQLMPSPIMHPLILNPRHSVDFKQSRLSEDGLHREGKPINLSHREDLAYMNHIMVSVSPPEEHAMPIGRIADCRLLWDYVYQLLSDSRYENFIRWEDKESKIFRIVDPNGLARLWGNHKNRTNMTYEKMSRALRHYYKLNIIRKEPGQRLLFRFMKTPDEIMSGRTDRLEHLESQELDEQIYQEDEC
Method in brief: as §1

Sequence: GCAAAA
- binding signal (FEV): 1.08 fold enrichment (6-mer frequency, TF over GST control)
- binding signal (ETV5): 1.07 fold enrichment (6-mer frequency, TF over GST control)
- binding signal (HSF1): 1.01 fold enrichment (6-mer frequency, TF over GST control)
- binding signal (SPIC): 1.06 fold enrichment (6-mer frequency, TF over GST control)
- binding signal (ELF4): 1.13 fold enrichment (6-mer frequency, TF over GST control)
- binding signal (ELK4): 1.16 fold enrichment (6-mer frequency, TF over GST control)
- binding signal (ETV2): 1.14 fold enrichment (6-mer frequency, TF over GST control)
- binding signal (ELF3): 1.2 fold enrichment (6-mer frequency, TF over GST control)
- binding signal (ETV1): 1.14 fold enrichment (6-mer frequency, TF over GST control)
- binding signal (ERF): 1.14 fold enrichment (6-mer frequency, TF over GST control)
- binding signal (ETV3L): 1.06 fold enrichment (6-mer frequency, TF over GST control)
- binding signal (ETS2): 1.18 fold enrichment (6-mer frequency, TF over GST control)
- binding signal (SPDEF): 1 fold enrichment (6-mer frequency, TF over GST control)
- binding signal (ETV7): 1.09 fold enrichment (6-mer frequency, TF over GST control)
- binding signal (ELF5): 1.06 fold enrichment (6-mer frequency, TF over GST control)
- binding signal (ETV3): 1.07 fold enrichment (6-mer frequency, TF over GST control)
- binding signal (ETV6): 1.04 fold enrichment (6-mer frequency, TF over GST control)
